TRHR enhancer: allosteric enhancers of human TRH receptor | TRHR cells, fluo-8 calcium fluorescence, EC20 TRH enhancement | enhancement, % at 2 µM | 360,000 tested, 0.66% active | AID 493056; in the data active = enhancement above about 30%
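TRHR-expressing cells loaded with fluo-8 calcium dye were read kinetically (ex 480/em 530) during compound addition, then stimulated with an EC20 of TRH (10 nM final). Enhancement of the Gq-mediated intracellular calcium response was scored.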
D1 antagonist: antagonists of human D1 dopamine receptor; P21728; HEK293 TREx D1 cells, calcium flux, dopamine EC80; stronger effect = lower value; activity change, negative = inhibition, % at 10 µM; 360,000 tested, 3.2% active; in the data active = activity change below about -30%
Target sequence (P21728 whole entry, looked up): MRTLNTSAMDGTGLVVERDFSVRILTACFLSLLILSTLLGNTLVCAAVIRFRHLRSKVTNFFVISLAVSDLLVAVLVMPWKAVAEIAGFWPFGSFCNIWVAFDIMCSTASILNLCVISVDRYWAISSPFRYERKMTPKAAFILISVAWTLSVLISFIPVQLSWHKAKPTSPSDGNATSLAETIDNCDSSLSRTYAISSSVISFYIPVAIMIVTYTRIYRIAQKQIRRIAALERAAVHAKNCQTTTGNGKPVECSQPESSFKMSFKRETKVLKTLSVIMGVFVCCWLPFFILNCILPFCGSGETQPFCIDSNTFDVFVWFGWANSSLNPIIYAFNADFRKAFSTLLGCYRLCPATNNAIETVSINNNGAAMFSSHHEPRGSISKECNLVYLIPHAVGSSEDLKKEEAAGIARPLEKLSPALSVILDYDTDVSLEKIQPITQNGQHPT
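HEK293 T-REx cells expressing inducible, force-coupled D1 receptor; no-wash Ca dye, 30–90 min RT. Cmpd → 180 s read at 1 Hz → EC80 DA → 180 s read.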
D1 potentiator: potentiators of human D1 dopamine receptor. P21728. HEK293 TREx D1 cells, calcium flux, dopamine EC20 potentiation. potentiation, % at 10 µM. 360,000 tested, 0.036% active. AID 504651; in the data active = potentiation above about 30%
D1 agonist: human D1 receptor agonism; activation, % at 2 µM; P21728; HEK293 T-REx D1 cells, calcium flux, agonist mode; 360,000 tested, 1% active
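Agonism was scored from calcium flux recorded over 180 s (1 read/s) after pintool compound addition, following a 10-cycle baseline. Cells were inducible force-coupled HEK293 TREx D1, plated overnight at 30 C and loaded with no-wash calcium dye.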
TRHR ag: TRH receptor (human) agonism. P34981. TRHR cells, calcium flux fluo-8, FDSS agonist mode. activation, % at 2 µM. 360,000 tested, 0.18% active. AID 493084
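Read-out: compound-evoked intracellular calcium rise in TRHR cells, fluo-8 dye, kinetic FDSS fluorescence at 1 s/cycle following a 10-cycle baseline. Cells cultured overnight before dye loading (30 min–1.5 h, RT).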
Hits are given with their value; 0 = inactive; - = no result given; ! = repeats disagree. Only some compounds are listed: those with a hit (about 4.6% of all), similar ones and a draw of the others. Rule as the data show it, unless noted: active = activation above about 30%; inactive = the rest.

SMILES | TRHR enhancer | D1 antagonist | D1 potentiator | D1 agonist | TRHR ag
CCN(CC)S(=O)(=O)c1cccc(-c2n[nH]c(=S)n2/N=C/c2ccc(OC(F)F)cc2)c1 | 0 | -83 | 0 | 0 | 0
CC(C)c1ccc(Nc2c(-c3ccccn3)nc3ccccn23)cc1 | 0 | -34 | 0 | 0 | 0
C=C(C)c1cccc(C(C)(C)NC(=O)N2CCN(C)CC2)c1 | 0 | 0 | 0 | 0 | 0
N#Cc1ccccc1CSc1ccc(-c2nc3ccccc3[nH]2)cn1 | 0 | -35 | 0 | 0 | 0
CCOC(=O)c1[nH]c(C)c(/C=N/O)c1C | 0 | -56 | 0 | 0 | 0
COc1ccc(OC)c(NC(=O)c2csnn2)c1 | 0 | 0 | 0 | 0 | 0
COc1ccccc1CNC(=O)c1ccc(-c2nc(CS(=O)c3ccc(C)cc3)c(C)o2)cc1 (configuration not stated) | 0 | 0 | 0 | 0 | 0
Cc1ccc2onc(CC(=O)Nc3ccc(C(C)C)cc3)c2c1 | 0 | -74.3 | 0 | 0 | 0
COc1ccc(C(C)=O)cc1CSc1nc(NCCc2ccccc2)c2ccccc2n1 | 0 | 0 | 0 | 0 | 0
CCN1C(=NCCCCO)N[C@@H](c2ccccc2)C(C(=O)OC)=C1C | 0 | 0 | 0 | 0 | 0
COc1ccc2[nH]c(C(=O)N3CCNCC3)cc2c1OC | 0 | -41 | 0 | 0 | 0
O=C(Nc1cc(S(=O)(=O)N2CCOCC2)ccc1O)c1ccc(NS(=O)(=O)c2ccc(Cl)s2)cc1 | 0 | -68 | 0 | 0 | 0
CC(=O)Nc1ccc(S(=O)(=O)N2CCSC2c2ccco2)cc1 (configuration not stated) | 0 | 0 | 0 | 0 | 0
Cc1ccc(Nc2nc3nonc3nc2Nc2cccc(C(F)(F)F)c2)cc1Cl | 0 | -35.0 | 0 | 0 | 0
O=C(N/N=C/c1ccco1)Nc1ccccc1 | 0 | 0 | 0 | 0 | 0
Cn1cnnc1SCC(=O)Nc1ccccc1 | 0 | 0 | 0 | 0 | 0
CCOc1ccc2c(c1)nc(C)n2C | 0 | -47 | 0 | 0 | 0
O=C(NCCCn1ccnc1)/C(=C/c1ccc(Cl)cc1)NC(=O)c1ccccc1 | 0 | 0 | - | 0 | 0
O=C(c1cc(COc2ccc(F)cc2Cl)on1)N1CCN(C2CCCC2)CC1 | 0 | -44 | 0 | 0 | 0
COc1cc(CNCCCN2CCOCC2)ccc1OCC(=O)NC(C)(C)C | 0 | 0 | 0 | 0 | 0
COCC(=O)Nc1ncc(S(=O)(=O)c2ccc([N+](=O)[O-])cc2)s1 | 0 | 0 | 0 | 0 | 0
COc1cccc(-c2nc3ccc(O)cc3c(=O)o2)c1 | 36 | 0 | 0 | 0 | 0
COc1ccc(OC)c(NC(=O)CN(C)S(=O)(=O)c2ccc3[nH]c4c(c3c2)CCCC4)c1 | 0 | 0 | 0 | 0 | 0
CN1CCc2nc(NC(=O)c3cccc(S(=O)(=O)N4CCc5ccccc54)c3)sc2C1 | 0 | 0 | 0 | 0 | 0
O=C(COc1ccccc1)NCC(c1ccco1)N1CCN(c2ccc(F)cc2)CC1 (configuration not stated) | 0 | -64 | 0 | 0 | 0
SMILES | TRHR enhancer | D1 antagonist | D1 potentiator | D1 agonist | TRHR ag
Cc1cc(C)c(S(=O)(=O)c2cccc(Cl)c2)c(=O)[nH]1 | 0 | 0 | 0 | 0 | 0
Cc1cc(C)c(C#N)c(SCC2COc3ccccc3O2)n1 (configuration not stated) | 0 | 0 | 0 | 37.6 | 0
CCc1nc(SCC(=O)N2CCCC2)c2ccccc2n1 | 0 | 0 | 0 | 0 | 0
O=C(c1cc([N+](=O)[O-])ccc1Cl)N1c2ccccc2Sc2ccccc21 | 0 | -36.6 | 0 | 0 | 0
CC(C)c1ccc(N(CC(=O)NCCSCc2ccco2)S(C)(=O)=O)cc1 | 0 | -61 | 0 | 0 | 0
Cc1ccccc1OCC(=O)Nc1ccc2[nH]c(=O)sc2c1 | 0 | -49 | 0 | 0 | 0
CNC(=S)N/N=C(\C)c1ccc(-n2ccnc2)cc1 | 0 | 0 | 0 | 0 | 0
CCN(C(=O)c1sc2nc3n(c(=O)c2c1C)CCCC3)c1ccccc1F | 0 | -37 | 0 | 35 | 0
Cc1ccc(C)c(N2CCN(c3cc(C)nc4c(-c5ccc(Cl)cc5)c(C)nn34)CC2)c1 | 0 | 0 | 0 | 0 | 0
CCN(CC(=O)NCc1ccc(Cl)cc1)C(=O)/C=C/c1ccccc1 | 0 | -31 | 0 | 0 | 0
CCOc1ccc(NC(=O)CC2C(=O)N(c3ccc(F)cc3)C(=O)N2CCc2sccc2C)cc1 (configuration not stated) | 42 | 0 | 0 | 0 | 0
COc1ccccc1C(C)Nc1ccc(S(=O)(=O)N2CCN(C)CC2)cc1[N+](=O)[O-] (configuration not stated) | 0 | -65 | 0 | 0 | 0
CCCNC(=O)C1CC(=O)N(c2ccc(OCc3ccc(Cl)cc3)cc2)C1 (configuration not stated) | 0 | 0 | 0 | 0 | 0
Cc1cc(-c2ccc(C)c(S(=O)(=O)Nc3ccccc3C(F)(F)F)c2)on1 | 0 | -36.2 | 0 | 0 | 0
Nc1ccc2c3c(cccc13)C(=O)N(c1ccccc1)C2=O | 0 | -41.9 | 0 | 384.4 | 0
O=C(/C=C/c1ccccc1O)c1ccc(Cl)cc1 | 0 | 0 | 0 | 0 | 0
Cc1ccc(OCc2cc(=O)n3c4c(sc3n2)CCCC4)c(C)c1 | 0 | 0 | 0 | 0 | 0
CCOC(=O)N1CCN(CC(=O)N2c3ccccc3Sc3ccccc32)CC1 | 0 | 0 | 0 | 47 | 0
Cc1ccccc1N1CC(C(=O)Nc2ccc(S(=O)(=O)N3CCCCC3)cc2)CC1=O (configuration not stated) | 35 | 0 | 0 | 0 | 0
CCOC(=O)C1=C(CN2CCCCCC2)NC(=O)NC1c1ccc2c(c1)OCO2 (configuration not stated) | 0 | 0 | 0 | 0 | 0
CCC(SC1=NCCS1)C(=O)Nc1ccc(S(N)(=O)=O)cc1 (configuration not stated) | 0 | -46 | 0 | 0 | 0
O=C(CCN1CCN(c2ccccc2)CC1)NNC(=O)Cc1ccc(Br)cc1 | 0 | -38.9 | 0 | 0 | 0
O=S(=O)(c1ccccc1)N1CCc2ccccc2C1 | 0 | 0 | 0 | 0 | 0
CCOC(=O)c1c(C)[nH]c(C(=O)OCc2ccccc2F)c1C | 0 | 0 | 0 | 31 | 0
COc1ccc(-c2cc(C(=O)N3CC4(C)CC3CC(C)(C)C4)no2)cc1OC (configuration not stated) | 0 | 0 | 0 | 0 | 0
COCCc1nn2c(=O)cc(COC(=O)C(c3ccccc3)c3ccccc3)nc2s1 | 0 | 0 | 0 | 0 | 0
COC(=O)CSc1nc2c(cnn2-c2ccc(F)cc2)c(=O)[nH]1 | 0 | -33! | 0 | 0 | 0
CCC(=O)N1CCc2cc(S(=O)(=O)NC(C(=O)NCc3ccccc3)C(C)C)ccc21 (configuration not stated) | 0 | 0 | 0 | 0 | 0

Screens as filed in PubChem BioAssay.
